Rab9 promoter act: activates the Rab9 promoter | Huh7 Rab9 promoter-luciferase reporter, luminescence, 24 h | Potency, µM (series often up to 9.22 µM), for inactives: at the top dose activation, negative = inhibition, most hits filed as activators | 320,000 tested, 2.8% active | AID 485297; also: % of control where 0% means no effect; nearly all actives have a fitted effect of over 60% in size
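Stable Rab9-luc Huh7, 1500 cells/well, 2 h settle; cmpd in DMSO, 24 h, 37 °C/5% CO2; luciferase reagent 10 min RT; luminescence.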
NPC1 prom act: NPC1 promoter activation; Huh7 NPC1 promoter luciferase reporter, 24 h; Potency, µM (titrated, usually from 9.22 µM), for inactives: at the highest dose activation, most hits filed as activators; 320,000 tested, 2.4% active; AID 485313; also: % of control where 0% means no effect; nearly all actives have a fitted effect of over 60% in size
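Cells: Huh7 expressing luciferase under the NPC1 promoter, 1500/well. Seeded 2 h, compound added, incubated 24 h at 37 °C. Luciferase reagent, 10 min ambient, then luminescence.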
SMN2 splice enh: enhancers of SMN2 splice variant expression | HEK293 SMN2-luciferase splicing reporter, luminescence, 30-36 h | Potency, µM (series often up to 46.1 µM), for the others: top-dose activity change, positive = activation, actives largely listed as activators | 210,000 tested, 2.8% active; also: % of control where 0% means no effect; nearly all actives have a fitted effect of over 55% in size
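HEK293 cells carry an SMN2 minigene-luciferase reporter in which exon 7 inclusion puts luciferase in frame. Cells were seeded at 2000 cells/well, attached for 10-12 hours, then exposed to compounds for 30-36 hours at 37C before ONE-Glo luminescence.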
FLuc counter: inhibits or activates purified firefly luciferase, miR-21 counter-screen. 360,000 tested, 6.9% active. P08659. Potency, µM (titrated, usually from 57.5 µM), inactives show at the highest dose activity change, negative = inhibition, usual class: inhibitors. purified FLuc, Km substrates, luminescence inhibition. AID 588342;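 also: plate controls were vehicle for no effect and reference inhibitor for full effect; nearly all actives have a fitted effect of over 55% in size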
Target sequence (P08659 whole entry, looked up): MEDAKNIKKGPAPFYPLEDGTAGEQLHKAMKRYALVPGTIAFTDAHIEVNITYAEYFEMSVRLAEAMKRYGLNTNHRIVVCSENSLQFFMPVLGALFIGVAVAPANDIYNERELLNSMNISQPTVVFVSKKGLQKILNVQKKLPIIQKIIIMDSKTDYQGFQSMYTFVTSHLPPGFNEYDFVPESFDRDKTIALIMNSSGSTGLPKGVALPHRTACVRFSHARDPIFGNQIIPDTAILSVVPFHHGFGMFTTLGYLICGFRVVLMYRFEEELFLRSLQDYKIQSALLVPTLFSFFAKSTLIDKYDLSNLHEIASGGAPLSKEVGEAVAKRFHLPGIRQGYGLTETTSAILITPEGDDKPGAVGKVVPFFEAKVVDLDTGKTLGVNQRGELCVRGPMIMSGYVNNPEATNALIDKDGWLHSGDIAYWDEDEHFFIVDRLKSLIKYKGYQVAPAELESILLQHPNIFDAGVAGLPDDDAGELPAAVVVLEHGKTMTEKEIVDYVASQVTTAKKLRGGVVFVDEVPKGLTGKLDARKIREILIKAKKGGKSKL
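Biochemical qHTS of compounds, final roughly 60 µM downward over six points, against 10 nM purified firefly luciferase using Km concentrations of substrates (10 uM D-luciferin, 10 uM ATP) in Tris acetate pH 7.5 buffer; luminescence output.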
ELG1 genotox: induces genotoxicity in HEK293T cells with luciferase-tagged ELG1; 330,000 tested, 1.3% active; Potency, µM (highest dose often 46 µM), for the others: at the highest dose activity change, positive = activation, hits mostly activators; HEK293T ELG1-luciferase reporter, luminescence, 16 h; also: % of control where 0% means no effect; nearly all actives have a fitted effect of over 60% in size
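Step 1: seed 2,000 HEK293T ELG1-luciferase cells per well. Step 2: add compound or DMSO, incubate 16 hr at 37 °C. Step 3: ONE-Glo, 30 min at room temperature, read luminescence.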
Numbers without * were called inactive; ? = inconclusive; · = not tested or not shown; [ ] = another dose, or the depositor's remark. Rows were chosen to be rich in hits. Some 7.4% of all compounds tested hit in one or more screens of this group. Calls follow the shape of the dose curve; as a rule, active = well fitted curve in the direction sought with a large enough effect; inconclusive = small, poorly fitted or top-dose-only effect, or another doubt; inactive = no such curve, though single readings can be large; an effect the other way counts as inactive or inconclusive. Potency is read from the fitted curve at half-maximal effect.

SMILES	Rab9 promoter act	NPC1 prom act	SMN2 splice enh	FLuc counter	ELG1 genotox
Cc1ccc(Sc2ncccc2C(=O)NCC(c2ccc(F)cc2)N2CCOCC2)c(C)c1 (stereo unspecified)	-3%	-7%	·	-1%	-1%
CCn1cc2nc(SCc3cccc(OC)c3)n(Cc3ccc(Cl)cc3)c(=O)c2n1	·	·	-1%	-15%	·
O=C(N/N=C/C(Cl)=C/c1ccc([N+](=O)[O-])cc1)C(=O)Nc1cccc(C(=O)O)c1	?	?	·	24µM*	?
COc1ccc2c(c1)C(=O)[C@@H](OC(=O)NCCc1ccc(OC)c(OC)c1)[C@H](c1ccc(OC)c(Br)c1)O2	·	·	-1%	·	·
Cc1cc(C(=O)OCC(=O)Nc2c(F)cccc2F)c(C)n1-c1ccccc1	25%	24%	-6%	11µM*	16%
O=C(O)c1ccc(/C=N/Nc2ncc(C(F)(F)F)cc2Cl)cc1	19%	17%	·	?	6%
O=C(Nc1ccc(-c2cn3ccsc3n2)cc1)C1CCCC1	3.2µM*	4µM*	?	1.3µM*	1.8µM*
CCOC(=O)c1n[nH]c(=O)c2ccccc12	3%	-1%	·	-1%	4%
CC(=O)c1cccc(OCc2cc(C(=O)N3CCSCC3)no2)c1	3.2µM*	?	·	11µM*	9.2µM*
Cc1ccc(Cl)cc1N1CCN(c2ncnc3c2nc2n3CCCCC2)CC1	·	·	·	-2%	·
COc1ccccc1C(=O)N/N=C/c1c[nH]c2ccccc12	13%	19%	·	17µM*	5%
CC(=O)N1c2ccccc2C(=O)C1N1CCN(c2cc(Cl)ccc2C)CC1 (stereo unspecified)	·	·	·	-10%	·
CCN(CC)S(=O)(=O)c1cccc(NC(=O)c2cc3ccccc3o2)c1	9%	0%	-19%	12µM*	-4%
COCCN1CCN(C(=O)c2cc(COc3ccc(Cl)cc3OC)on2)CC1	3.2µM*	?	·	11µM*	21µM*
CC(=O)Nc1sc2c(c1C#N)CCCCC2	15%	15%	21%	?	17%
Cc1cc(C)c2nc3sc(C(=O)N4CCOCC4)c(N)c3cc2c1	?	2.2µM*	·	0.21µM*	1.5µM*
O=C(O)c1ccccc1CSc1nc2ccccc2o1	?	4.5µM*	?	11µM*	?
COc1ccccc1NC(=O)Nc1ccc(Cc2ccncc2)cc1	13%	5%	-3%	17µM*	6%
O=C1/C(=C/c2cccnc2)SC(=S)N1CC1CCCO1 (stereo unspecified)	-5%	-5%	-3%	?	-4%
O=C(N/N=C/c1ccc2c(c1)OCO2)c1cccs1	1.3µM*	1.3µM*	13µM*	3.4µM*	7.3µM*
CCOc1ccc(NC(=O)c2ccc(NC(=O)Cc3n[nH]c(=O)c4ccccc34)cc2)cc1	-1%	2%	·	-17%	9.2µM*
Cc1cc(C)cc(NC(=O)c2cc(S(=O)(=O)N3CCC(C)CC3)cn2C)c1	·	·	·	-3%	·
COc1cc(/C=c2\s/c(=C\C(=O)C(C)(C)C)[nH]c2=O)cc(OC)c1OC	-14%	-6%	-8%	-10%	-3%
COc1ccc(-c2csc(Nc3ccccc3)n2)cc1	1µM*	2.2µM*	4µM*	3µM*	2.1µM*
N=c1n(CC(=O)c2ccc(Br)s2)c2ccccc2n1Cc1ccccc1	-3%	-1%	·	0%	-7%
SMILES	Rab9 promoter act	NPC1 prom act	SMN2 splice enh	FLuc counter	ELG1 genotox
Cc1ccccc1Nc1nc(N)c2ccccc2n1	0.5µM*	0.71µM*	3.5µM*	1.7µM*	?
NNC(=O)c1ccc(OCC2CC(c3ccc(Cl)cc3)=NO2)cc1 (stereo unspecified)	-3%	16%	·	8.5µM*	?
CCOc1ccc(CCNC(=O)CN2CCN(Cc3ccc(Cl)cc3)C2=O)cc1OCC	·	·	-42%	-2%	·
COc1cccc(C(=O)Nc2ccccc2NC(=O)c2cccc(OC)c2)c1	-2%	-4%	·	-7%	-7%
O=C(Nc1ccccc1)c1cnc2ccccc2n1	7%	19%	?	12µM*	?
COC(=O)c1cc2oc3ccccc3c2n1Cc1nc(-c2cccc(C)c2)oc1C	·	·	0%	-9%	·
c1ccc(-c2noc(-c3cccc4ccccc34)n2)nc1	28%	?	16µM*	0.76µM*	?
CCOC(=O)Cc1nn(C)c(=O)c2ccccc12	0%	-1%	5.6µM*	-1%	5%
CC(=O)NCCNc1nc(-c2ccccc2C(F)(F)F)nc2ccccc12	·	·	-4%	·	·
NS(=O)(=O)c1cc(C(=O)OCC(=O)c2ccc3c(c2)OCCO3)ccc1Cl	2.8µM*	2.8µM*	-1%	0.21µM*	?
Cc1cccc(Cn2c(SCc3ccc(C(=O)NCc4ccccc4)cc3)nc3cccnc32)c1	·	·	·	2%	·
CSc1ccc(/C=C/C(=O)OCC(=O)NC(C)C)cc1	3%	0%	20%	-12%	-2%
Cc1[nH]n(-c2cccc(Cl)c2)c(=O)c1C=NCc1ccco1	1.1µM*	2µM*	13µM*	1.5µM*	9.2µM*
O=C(Nc1n[nH]c(=S)s1)c1ccc2ccccc2c1	0.79µM*	1.1µM*	·	27µM*	?
CC(C)(C)C(=O)NC(=S)Nc1sc2c(c1C#N)CCCCC2	22%	27%	-13%	?	13%
O=c1c2ccccc2cnn1CCOc1ccccc1	0.1µM*	0.089µM*	·	0.3µM*	?
CCCNC(=O)[C@H]1O[C@@H]1C(=O)N[C@H](C(=O)N1CCC[C@H]1C(=O)OC)[C@@H](C)CC	·	·	-88%	·	·
COc1cc(C(=O)Nc2ccccc2OCc2cc(=O)n3cc(C)sc3n2)cc(OC)c1OC	·	·	10%	2%	·
Cc1ccc(-c2cc(C(=O)NCc3cnn(C)c3C)c3ccccc3n2)cc1C	·	·	?	2.1µM*	·
Cc1[nH]n(-c2ccccc2)c(=O)c1C=NCc1ccco1	1.8µM*	3.5µM*	11µM*	9.5µM*	16µM*
O=C(O)COc1ccccc1/C=N/NC(=O)CNC(=O)c1ccc(F)cc1	-2%	8%	·	-2%	0%
COCCn1c(=NC(=O)/C=C/c2ccccc2)sc2cc(NC(C)=O)ccc21	-1%	1%	15%	-10%	2%
CC(/C=C/c1ccccc1F)=N\NC(=O)c1ccccc1	3.2µM*	?	16µM*	17µM*	?
O=C(Nc1cccnc1)c1ccc(Br)s1	26%	14%	-12%	7%[2.3 µM]	5%
Cc1cc(C)cc(OCC(=O)Nc2ccc(N3CCCCC3)cc2)c1	-2%	-3%	·	9%	1%
SMILES	Rab9 promoter act	NPC1 prom act	SMN2 splice enh	FLuc counter	ELG1 genotox
Cc1ccc(C(=O)NC2=NCCS2)cc1Cl	1.3µM*	1.4µM*	·	6.7µM*	?
COc1ccc(C)c2sc(=NC(=O)C(C)C)n(C)c12	2%	6%	-16%	-1%	2%
O=C(NCCc1csc(-c2cccc(F)c2)n1)C(=O)Nc1cc(F)ccc1F	·	·	·	-5%	·
COCCn1c(=O)c(-c2ccc(Cl)cc2)nc2cnc(OC)nc21	·	·	0%	·	·
N#Cc1ccccc1NC(=O)c1ccc2c(Cl)c3c(nc2c1)CCCC3	3.5µM*	?	10µM*	3.8µM*	12%
Cc1ccc(-n2nc(C)c(NC(=O)CCl)c2C)cc1	-34%	-11%	-35%	-2%	-7%
CCCc1cc(OC)c2c(c1)OCO2	·	·	-10%	·	·

Screens as filed in PubChem BioAssay.
